Pol iota inh – DNA polymerase iota (human) inhibition | Q9UNA4 | Pol iota fluorescent replication assay, 10 min | Potency, µM (titrated, usually from 115 µM), inactives show at the top dose activity, negative = inhibition, hits mostly inhibitors | actives 1% (n = 390,000) | AID 588590
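Pol iota at 10 nM preincubated 15 min with compounds at room temperature; reaction started with fluorescent substrate, 50 nM final. Fluorescence read kinetically at 0 and 10 min; buffer-only wells as negative control.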
WRN helicase inh – inhibitors of human WRN helicase. Potency, µM (top dose mostly 114 µM), inactives show at the top dose activity change, negative = inhibition, actives largely listed as inhibitors. actives 0.46% (n = 360,000). AID 651768. WRN helicase unwinding, fluorescent forked duplex, kinetic. Q14191; note: % is set by controls: 0 for no effect and ±100 for the full control effect; nearly all actives have a fitted effect of over 55% in size
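Kinetic red-fluorescence monitoring (525/598 nm) tracks WRN helicase activity after 100 nM fluorophore-quencher forked duplex and 2 mM ATP are added to 20 nM enzyme pretreated 15 min at room temperature with compound.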
Pol eta inh – blocks human DNA polymerase eta activity | Q9Y253 | recombinant Pol eta, fluorescent DNA replication assay | Potency, µM (titrated, usually from 114 µM), for inactives: top-dose activity change, negative = inhibition, usual class: inhibitors | actives 1.2% (n = 390,000) | AID 588591; note: % is set by controls: 0 for no effect and ±100 for the full control effect
Target sequence (Q9Y253 whole entry, looked up): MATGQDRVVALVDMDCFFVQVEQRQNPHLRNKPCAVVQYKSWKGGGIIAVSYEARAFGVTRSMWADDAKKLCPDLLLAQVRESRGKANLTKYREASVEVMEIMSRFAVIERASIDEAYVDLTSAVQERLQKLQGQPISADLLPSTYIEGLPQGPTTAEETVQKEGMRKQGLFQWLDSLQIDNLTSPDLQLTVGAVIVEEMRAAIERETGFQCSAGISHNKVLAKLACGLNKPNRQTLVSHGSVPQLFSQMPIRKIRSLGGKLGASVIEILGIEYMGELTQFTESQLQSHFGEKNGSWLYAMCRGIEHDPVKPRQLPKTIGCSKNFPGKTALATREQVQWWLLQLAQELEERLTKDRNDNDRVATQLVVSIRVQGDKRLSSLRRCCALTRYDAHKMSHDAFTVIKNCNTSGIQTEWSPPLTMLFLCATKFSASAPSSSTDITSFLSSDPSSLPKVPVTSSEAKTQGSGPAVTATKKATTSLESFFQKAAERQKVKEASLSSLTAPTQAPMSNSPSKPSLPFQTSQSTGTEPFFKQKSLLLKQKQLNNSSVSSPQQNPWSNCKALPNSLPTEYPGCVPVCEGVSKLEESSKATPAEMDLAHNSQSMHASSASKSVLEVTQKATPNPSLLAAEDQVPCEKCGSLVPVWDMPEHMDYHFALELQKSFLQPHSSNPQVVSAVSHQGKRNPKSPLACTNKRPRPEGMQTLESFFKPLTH
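Pol eta at 10 nM preincubated with compounds 15 min at room temperature; reaction started with fluorescent substrate (50 nM final) and read kinetically at 0 and 10 min.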
POLB inh – inhibitors of human DNA polymerase beta. Pol beta primer extension/strand displacement, fluorescence kinetic. Potency, µM (titrated, usually from 114 µM), for inactives: top-dose activity change, negative = inhibition, most hits filed as inhibitors. actives 1.3% (n = 340,000). AID 485314; note: % is set by controls: 0 for no effect and ±100 for the full control effect
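10 nM enzyme + cpd, 15 min RT; start with substrate 50 nM final; read 0 min and after 10 min RT. Corrected, normalized data; 4-parameter Hill curve fit.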
FEN1 inh – human FEN1 inhibition | P39748 | Recombinant FEN1 flap cleavage, fluorescence, 15 min | Potency, µM (highest dose often 114 µM), without a hit: top-dose activity change, negative = inhibition, usual class: inhibitors | actives 0.35% (n = 390,000) | AID 588795; note: % is set by controls: 0 for no effect and ±100 for the full control effect; nearly all actives have a fitted effect of over 65% in size
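Potency values derive from four-parameter Hill fits of normalized qHTS data. The reaction used 10 nM FEN1 preincubated 15 min at room temperature with compound, then 50 nM DNA substrate, read at 0 and 15 min.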
Pol kappa inh – DNA polymerase kappa (human) inhibition | Q9UBT6 | purified Pol kappa, fluorescent DNA synthesis assay, 10 min | Potency, µM (highest dose often 107 µM), for inactives: at the top dose activity, negative = inhibition, usual class: inhibitors | actives 0.53% (n = 400,000); note: % is set by controls: 0 for no effect and ±100 for the full control effect
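Kinetic fluorescence readout at 0 and 10 min followed reaction start with substrate at 50 nM final. Beforehand, enzyme (10 nM Pol kappa) stood 15 min with compound at room temperature; buffer-only wells were negative controls.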
* marks the source's active call; other numbers are inactive results; u = inconclusive; x = not tested or not shown; ! = not active in a repeat; [ ] = another dose, or the depositor's remark. Rows were chosen to be rich in hits. Some 2.4% of all compounds tested hit in one or more screens of this group. Calls come from the whole dose curve; as a rule, active = well fitted curve in the direction sought with a large enough effect; inconclusive = small, poorly fitted or top-dose-only effect, or another doubt; inactive = no such curve, though single readings can be large; an effect the other way counts as inactive or inconclusive. Potency is the fitted concentration of half-maximal effect.

SMILES	Pol iota inh	WRN helicase inh	Pol eta inh	POLB inh	FEN1 inh	Pol kappa inh
CCOc1ccc(NC(=O)CC2Nc3cccc4cccc(c34)NC2=O)cc1 (stereo unspecified)	5µM*	x	4%	31%	u	u
CCNc1ncc2ncc(=O)n(Cc3ccc(F)cc3)c2n1	x	x	x	x	x	-6%[60.1 µM]
Cc1ccc(-c2csc(NC(=O)CSc3nc4ccccc4[nH]3)n2)cc1	-11%	-13%	-15%	5%	3%	-16%
COc1cc(OC)c(NC2=CC(=O)C(=O)c3ccccc32)cc1Cl	10%	15%	u	-27%	-1%	8%
CS(=O)(=O)Nc1ccc(-c2ccc(/C=C3\SC(N)=NC3=O)o2)cc1	u	u	u	40µM*	-26%	-8%
CCOC(=O)c1sc(N2C(=O)C(O)=C(C(=O)c3ccco3)C2c2ccco2)nc1C (stereo unspecified)	56µM*	4%[11.6 µM]	u	u	-20%	u
Cc1ccc(O)c(NC(=S)NC(=O)/C=C/c2ccco2)c1	20%	4%	-1%	u	-1%	-9%
O=c1cc(/C=C/c2ccccc2)oc2c1ccc1ccccc12	u	-4%	u	2%	-6%	0%
O=S(=O)(Nc1ccc(-c2ccc(N3CCCC3)nn2)cc1)c1ccc(OC(F)(F)F)cc1	-6%	x	-2%	0%	-7%	-15%[60.1 µM]
Cc1cccc(Nc2nn3c(=O)c4cc5c(cc4nc3s2)OCO5)c1	-2%	x	-5%	3.2µM*	4%	-8%
COc1ccc(/C=N/NC(=O)c2cc(C(C)(C)C)[nH]n2)cc1COc1ccc(F)cc1F	89µM*	-6%	-16%	4%	-18%	-8%
Nc1c(C(=O)Nc2ccc(C(F)(F)F)cc2)sc2nc(-c3cccs3)ccc12	-6%	x	-10%	u	-6%	-31%
Cc1ccc(-c2nnn(CC(=O)Nc3ccc(S(=O)(=O)N4CCC(C)CC4)cc3)n2)cc1	u	-20%	u	35µM*	-18%	-40%
CC(CNC(=O)c1ccc2nc(CCc3ccccc3)oc2c1)c1ccccc1 (stereo unspecified)	-6%	x	-9%	38%	-13%	-6%[60.1 µM]
Cc1ccc(OCC(=O)Nc2cc(NC(=O)COc3ccc(C)cc3)cc(C(=O)O)c2)cc1	u	-2%	-1%	-9%	18%	0%
O=C(C[N+]1(CCO)CCOCC1)c1cccc2ccccc12	-11%	x	x	x	-10%	-19%
NC(=S)n1[nH]c(-c2ccc([N+](=O)[O-])cc2)c(N=Nc2ccc(O)cc2)c1=O	u	-16%	u	6%	-19%	u
CCCS(=O)(=O)c1c(S(=O)(=O)CCC)c2cc(C(C)(C)C)ccn2c1C(=O)c1ccccc1	32%	x	89µM*	2%	-2%	-16%
CCN1C(=O)CS/C1=N\S(=O)(=O)c1ccc(Cl)cc1	62%	-5%	-5%	-2%	-2%	-11%
O=C(CSc1nc(NS(=O)(=O)c2ccccc2)cc(=O)[nH]1)Nc1ccccc1C(F)(F)F	4%	-10%[57.1 µM]	-3%	3%	1%	-4%
CC[n+]1c(/C=C/c2ccc(N(C)C)cc2)ccc2ccccc21	-23%	u	u	28µM*	50µM*	-36%
Cc1ccc(NC(=O)CN2CCN(C(=O)c3ccco3)CC2)cc1	25%	-3%	-7%	-4%	4%	4%
CN(CC(=O)Nc1cccc(F)c1)C(=O)c1ccc(OCc2cn3ccccc3n2)cc1	45µM*	-5%[11.6 µM]	-17%	x	11%	-29%
Cc1cc(N(C)C)c(C)cc1/C=C/c1ccnc2ccccc12	89µM*	x	x	x	-3%	-19%
CC(=O)Nc1cccc(NC(=O)CSc2nc(C3CC3)nc3ccccc23)c1	28%	-13%	-17%	u	5%	-4%
SMILES	Pol iota inh	WRN helicase inh	Pol eta inh	POLB inh	FEN1 inh	Pol kappa inh
CCN(c1ccc(OC)cc1)S(=O)(=O)c1ccc2[nH]c3c(c2c1)CCCCC3	79µM*	x	-10%	20%	-22%	-16%
CCc1ccc(-n2nnc(-c3nsc(NC(=O)c4ccccc4Cl)n3)c2C)cc1	-1%	x	-10%	u	1%	-17%
O=C(O)c1cc(S(=O)(=O)Nc2ccc3oc(=O)sc3c2)ccc1O	u	28µM*	14µM*	50µM*	-23%	u
CCc1cc2c(=O)n(Cc3ccco3)c(SCc3c(C)noc3C)nc2s1	14µM*	-28%	-19%	0%	-2%	-12%
COC(=O)c1c(C)nn(-c2ccc(F)cc2)c1-n1cccc1	34%	x	x	2%	7%	-14%
Cc1c(-c2nsc(NC(=O)c3cccs3)n2)nnn1-c1ccc(Cl)cc1	u	x	u	20µM*	u	-44%
CS(=O)(=O)Nc1ccc(-c2nc3ccccc3s2)cc1	20%	x	x	-6%	-1%	5%
O=C(/C=C/c1ccc(Cl)cc1)NC(=S)Nc1ccccc1C(=O)O	u	-4%[11.6 µM]	56µM*	u	-3%	-12%
CSCC[C@H](NC(=O)[C@H](CC(C)C)N(C)C(=O)[C@@H]1CCCN1C(=O)[C@H](Cc1ccccc1)NC(=O)[C@H](Cc1ccccc1)NC(=O)CCC(C)N)C(=O)O (stereo partly specified)	x	x	x	x	x	8%[60.1 µM]
Cc1cc(C)cc(OCC(=O)Nc2nc3c(s2)CC(C(C)(C)C)CC3)c1 (stereo unspecified)	22%	x	-4%	u	3%	-3%
O=C(Nc1ccc(F)cc1F)c1cccc2c1C(=O)N(C1CCCCC1)C2	u	x	-22%	13µM*	11%	-39%
COC(=O)c1ccc(-c2ccc(C3C4C=CCC(C)C4C(=O)N3Cc3ccccc3)c(F)c2)cc1 (stereo unspecified)	12%	x	x	x	3%	-3%
CO/N=C(/C(=O)N[C@@H]1C(=O)N2C(C(=O)O)=C(CSc3cnns3)CS[C@H]12)c1csc(N)n1	x	x	x	x	x	1%[19.4 µM]
CNS(=O)(=O)c1ccc2nc(NC(=O)/C=C/c3ccco3)sc2c1	50µM*	-9%	-1%	u	-24%	u
c1csc(CNc2nc(-c3ccc4c(c3)OCO4)nc3ccccc23)c1	x	x	x	x	x	-9%[60.1 µM]
COc1ccc(NC(=O)CSc2nc(SC)ns2)cc1	7%	2%	-10%	89µM*	-3%	1%
CCc1ccc(OCC(=O)NNC(=O)c2cc3ccccc3o2)cc1	33%	u	9%	25µM*	2%	-23%
CCS(=O)(=O)N1Cc2ccccc2CC1C(=O)Nc1nnc(SCc2ccc(C#N)cc2)s1 (stereo unspecified)	u	u	u	10µM*	-9%	u

Assay outcomes: PubChem BioAssay, National Center for Advancing Translational Sciences (NCATS)
